Compound activity from PubChem.
A selection: hits, their analogues and other compounds. The true share with any hit is near 4%.
NLRP3 yeast inh: blocks the NALP3 inflammasome reconstituted in yeast | Yeast reconstituted NLRP3/ASC/caspase-1, beta-gal luminescence, 24 h | AID 2825 | inhibition, % at 10 µM | actives 0.39% (n = 330,000);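 active means inhibition of 50% or more; inactive means inhibition below 50%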;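 further: plate controls were induced DMSO wells for no effect and uninduced yeast grown without galactose for full effect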
tim10-1 inh: inhibits growth of tim10-1 mutant yeast; S. cerevisiae tim10-1 ts strain growth, BacTiter-Glo, 24 h; inhibition, % at 20 µM; actives 2.2% (n = 330,000); AID 463190;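 active means inhibition of at least 40%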;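 further: mutant grown at 25 °C; 0% = DMSO wells with yeast and 100% = wells holding no yeast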
NALP1 inh: inhibitors of NALP1 inflammasome in yeast | S. cerevisiae NALP1/ASC/caspase-1 growth, X-gal OD620, 72 h | inhibition, % at 10 µM | actives 0.61% (n = 280,000) | AID 2071; in the data active means inhibition mostly above about 24%, no sharp cut-off; inactive means mostly below about 32%
TIM10 inh: TIM10 yeast growth inhibition | S. cerevisiae TIM10 strain growth, BacTiter-Glo luminescence, 24 h | inhibition, % at 10 µM | actives 1.4% (n = 330,000);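 active means inhibition of 40% or more at the single tested concentration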;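 further: wild-type TIM10 isogenic control strain grown at permissive 25 °C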
tim23-1 inh: inhibits growth of tim23-1 mutant yeast; S. cerevisiae tim23-1 growth, BacTiter-Glo luminescence, 24 h; inhibition, % at 20 µM; actives 1.3% (n = 330,000); AID 463212;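 active means growth inhibition of the mutant yeast at or above 50%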;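 further: temperature-sensitive mutant grown at 25 °C; plate controls were DMSO-treated mutant yeast for no effect and medium wells lacking yeast for full effect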
tim23-1 confirm: tim23-1 yeast growth inhibition, confirmed | shares compounds with tim23-1 inh | S. cerevisiae tim23-1 growth, BacTiter-Glo luminescence, 24 h | inhibition, % at 20 µM | actives 83% (n = 4,400);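 active means inhibition above about 39% in either of two replicate wells at 20 µM, limit read from the data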;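 further: temperature-sensitive tim23-1 mutant grown at 25 °C; 0% = DMSO wells with yeast and 100% = medium wells without yeast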
* marks the source's active call; other numbers are inactive results; nt = not tested or not shown.

SMILES | NLRP3 yeast inh | tim10-1 inh | NALP1 inh | TIM10 inh | tim23-1 inh | tim23-1 confirm
COc1ccccc1/C=C1\C(=O)Nc2ccccc21 | 37 | 31 | -2 | 35 | 62* | 46*
Cc1cc2ccccn2c1C(=O)c1cc([N+](=O)[O-])cc([N+](=O)[O-])c1 | 12 | 39 | -3 | 38 | 56* | 67*
CCCCCCCCNC(=O)/C(C#N)=C/c1ccc2c(c1)OCCO2 | 28 | 36 | 31 | 28 | 30 | nt
CN(Cc1ccccc1)C(=O)c1ccco1 | -12 | 5 | -6 | -19 | -4 | nt
CCCN1CCC2(CC1)C(C#N)=C(N)Oc1c2sc2nc(C)cc(C)c12 | 22 | 0 | 4 | -7 | 10 | nt
O=[N+]([O-])c1ccc(CNc2cccc(Cl)c2)s1 | 22 | 23 | 10 | 23 | 57* | 56*
O=C(OC1CCCCC1=O)c1cccc(S(=O)(=O)N2CCOCC2)c1 (centres undefined) | 19 | -9 | nt | 9 | 5 | nt
COc1ccc(Br)cc1-c1nc(CCl)cs1 | 23 | 37 | -34 | 37 | 51* | 57*
CCOC(=O)c1c(-c2ccccc2)oc2ccc(O)cc12 | 18 | 13 | 12 | 19 | 59* | 56*
Cc1ccc(-c2nc3c(Cl)cc(Cl)cc3c(=O)n2O)cc1 | 14 | 9 | 18 | 1 | 54* | 53*
COc1ccccc1N1CCN(C2CC(=O)N(c3cccc(Cl)c3)C2=O)CC1 (centres undefined) | 3 | 29 | -3 | 18 | 22 | nt
CCOc1cc(/C=N/N2CCOCC2)ccc1OCc1ccc(C(=O)OC)o1 | 19 | 13 | 1 | -10 | 7 | nt
O=C(Nc1ccc(Cl)c(Cl)c1)Nc1ccon1 | -3 | 29 | 23 | 24 | 53* | 48*
COC(=O)[C@H](Cc1ccccc1)NC(=O)O[C@H]1C(=O)c2ccc(OC)cc2O[C@@H]1c1ccc2c(c1)OCO2 | -1 | 29 | 26 | -6 | -11 | nt
CCOC(=O)C1=CN(Cc2cccc(F)c2)S(=O)(=O)N(C)C1CCc1ccccc1 (centres undefined) | nt | 21 | nt | -3 | 27 | nt
Cc1cc(C(C)(C)C)cc(C)c1C(=O)O | 16 | -4 | 12 | -6 | -8 | nt
Cc1cc(-c2cc(-c3ccccc3)on2)nc(NCC2CC2)n1 | 21 | -8 | -51 | 12 | 7 | nt
CCC(C)NC(=O)CSc1ccc(S(=O)(=O)N(C)C2CCCCC2)cn1 (centres undefined) | 10 | 8 | nt | 15 | 27 | nt
CC(C)c1ccc(N(CC(=O)NCc2ccc(F)cc2)C(=O)c2csnn2)cc1 | 7 | 5 | 3 | -3 | 13 | nt
COc1ccc(Cn2c(C(C)C)nc3sc4ccccc4c(=O)c3c2=O)cc1 | 9 | 23 | nt | 30 | 62* | 55*
CC(C)c1nc(SCc2ccccn2)c2c(=O)n(C)c(=O)n(C)c2n1 | 26 | 15 | nt | 8 | 50* | 48*
CCC(Cc1ccccc1)NS(=O)(=O)c1c(C)nc2scc(C)n2c1=O (centres undefined) | 1 | 17 | 9 | 10 | 19 | nt
Cc1ccc(C(=O)CSc2nnnn2Cc2ccccc2)cc1C | 12 | 22 | nt | 16 | 51* | 49*
OC(COc1ccc(CN2CCCCO2)cc1)CN1CCCCC1 (centres undefined) | 0 | -7 | 13 | -17 | 5 | nt
Cc1cc(NC(=O)COc2ccccc2C)ccc1NC(=O)c1cccs1 | 31 | 22 | 7 | 20 | 54* | 63*
SMILES | NLRP3 yeast inh | tim10-1 inh | NALP1 inh | TIM10 inh | tim23-1 inh | tim23-1 confirm
Cc1cc(Cl)ccc1OCc1nnc2n1CCCCC2 | 9 | -15 | 8 | 2 | 35 | nt
O=C(Nc1ccc2nc(-c3ccc(Br)o3)[nH]c2c1)c1cccs1 | 40 | 18 | 3 | 38 | 73* | 72*
Clc1ccc(-c2nnc3sc(-c4ccc(Br)o4)nn23)cc1 | 6 | -29 | -8 | -29 | -5 | nt
O=C(Nc1ccc(F)c(Cl)c1)C1CC2CCC1C2 (centres undefined) | -5 | 22 | nt | 37 | 61* | 68*
CCN(CC(=O)Nc1ccccc1C(F)(F)F)C(=O)CCOc1ccc(C)cc1 | 15 | 16 | nt | 9 | 22 | nt
OCc1cn(-c2ccccc2)nc1-c1ccc(Br)cc1 | 25 | -7 | -16 | -3 | 67* | 28
Cc1c(C(=O)N2CCC3(CC2)CC(=O)c2ccccc2O3)cccc1[N+](=O)[O-] | 15 | 6 | nt | 12 | 14 | nt
Oc1ccc(-c2nc3ccccc3s2)cc1 | 37 | 36 | 9 | 30 | 69* | 64*
CC(C)(c1ccccc1)c1ccc(OCC(O)CNC2CCN(Cc3ccccc3)CC2)cc1 (centres undefined) | 40 | -189 | 15 | -17 | -89 | nt
O=C(CCl)c1ccc2[nH]c(=O)oc2c1 | -18 | -6 | -4 | -9 | 11 | nt
CCOC(=O)c1cc(S(=O)(=O)NC2CCC(C)CC2)cn1C (centres undefined) | 16 | 26 | -5 | 17 | 27 | nt
COc1ccccc1NC(=O)Cn1cnc2c(nnn2-c2ccc(C)cc2)c1=O | 5 | 7 | 8 | 7 | -4 | nt
CCOc1ccc(OCC)c(S(=O)(=O)n2ccnc2C)c1 | 16 | -22 | 7 | -49 | -82 | nt
COc1ccc(C(=O)COC(=O)c2cncc(Br)c2)cc1 | 8 | -15 | nt | 15 | 65* | 75*
Oc1ccc(Br)cc1C=Nc1ccc2c3c(cccc13)CC2 | 13 | 21 | 1 | 21 | 64* | 60*
CCCCOc1ccc(N=Nc2ccc(N)nc2N)cn1 | 32 | 37 | 20 | 36 | 80* | 70*
C/C(=N\Nc1nc(C)cc(-c2ccccc2)n1)c1ccc(O)cc1 | 4 | 30 | 16 | 26 | 50* | 49*
COc1ccc(C2CC(=O)Oc3cc(C)c(Cl)cc32)cc1 (centres undefined) | nt | 26 | nt | 9 | 53* | 40*
O=Cc1sc(Nc2ccccc2)nc1Cl | 10 | -23 | -18 | 24 | 51* | 49*
NS(=O)(=O)c1ccc(CCNC(=O)C(=O)C2C(=O)Nc3ccccc32)cc1 (centres undefined) | 9 | -3 | 22 | 10 | 10 | nt
CCOc1ccccc1C1NC(=O)c2ccccc2O1 (centres undefined) | -1 | 10 | 6 | 13 | 27 | nt
O=S(=O)(c1ccc2c(c1)C(O)c1ccccc1CC2)C(F)(F)F (centres undefined) | 24 | 34 | nt | 24 | 63* | 45*
O=C1NC(c2cccc(Br)c2)=N/C1=C\c1ccco1 | 7 | 26 | nt | 31 | 56* | 35
O=C(Nc1ccccc1-c1ccccc1)NC1CC2CCCC(C1)N2Cc1ccc(F)cc1 (centres undefined) | 18 | 10 | 14 | 0 | 56* | 17
O=C(NC1CC(=O)N(c2ccc(F)cc2)C1)C(=O)c1c[nH]c2ccccc12 (centres undefined) | 12 | -17 | nt | -1 | -19 | nt
S=C(NCCCNC(=S)Nc1ccccc1)Nc1ccccc1 | 1 | 10 | 0 | 5 | 22 | nt
O=C(NCc1ccc2c(c1)OCO2)Nc1cccc(Cl)c1 | 20 | 2 | -8 | 28 | 53* | 64*
